The campaign covered roughly 5,500 compounds. About 2,000 (36%) were called active. Inconclusive results (about 18%) are left out. Rule as the data show it: active = normalized growth mostly below about 0.91 (no sharp cut-off); inconclusive = no clear call, values can overlap the other calls; inactive = mostly above about 0.92. This is one part of the list.
Assay: chemical genetic growth profiling, strain panel (AID 1159580);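 also: tested at 20 µM; growth read once vehicle control cultures reached saturation at 30 °C; 1 = growth at the plate median or of vehicle wells; lower values mean less growth of the strain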
Settings: growth OD

Measured: normalized growth

CN(C)CCN(Cc1ccccc1)c1ccccn1
inactive: S. cerevisiae deletion strains, locus YJR075W, strain HOC1, stronger effect = lower value 1.01 | S. cerevisiae deletion strains, locus YKL009W, strain mrt4, stronger effect = lower value 0.993 | S. cerevisiae deletion strains, locus YKL068W, stronger effect = lower value 0.969 | S. cerevisiae deletion strains, locus YKL085W, strain MDH1 (second series), stronger effect = lower value 0.978 | S. cerevisiae deletion strains, locus YKL085W, strain MDH1, stronger effect = lower value 0.978 | S. cerevisiae deletion strains, locus YKL160W, strain elf1, stronger effect = lower value 1.03 | S. cerevisiae deletion strains, locus YKL190W, strain CNB1, stronger effect = lower value 0.983 | S. cerevisiae deletion strains, locus YKR001C, strain vps1, stronger effect = lower value 0.994 | S. cerevisiae deletion strains, locus YKR026C, strain gcn3, stronger effect = lower value 1 | S. cerevisiae deletion strains, locus YKR091W, strain srl3, stronger effect = lower value 1.01 | S. cerevisiae deletion strains, locus YLL001W, strain dnm1, stronger effect = lower value 1.04 | S. cerevisiae deletion strains, locus YLL026W, stronger effect = lower value 1.02 | S. cerevisiae deletion strains, locus YLL041C, strain sdh2, stronger effect = lower value 1.01 | S. cerevisiae deletion strains, locus YLR027C, strain aat2, stronger effect = lower value 1.01 | S. cerevisiae deletion strains, locus YLR039C, strain RIC1, stronger effect = lower value 0.966 | S. cerevisiae deletion strains, locus YLR058C, strain SHM2, stronger effect = lower value 0.999 | S. cerevisiae deletion strains, locus YLR102C, strain apc9, stronger effect = lower value 0.986 | S. cerevisiae deletion strains, locus YLR113W, strain HOG1, stronger effect = lower value 0.909 | S. cerevisiae deletion strains, locus YLR221C, strain rsa3, stronger effect = lower value 0.988 | S. cerevisiae deletion strains, locus YLR258W, strain gsy2, stronger effect = lower value 1.01 | S. cerevisiae deletion strains, locus YLR262C, strain YPT6 (second series), stronger effect = lower value 1.02 | S. cerevisiae deletion strains, locus YLR262C, strain YPT6, stronger effect = lower value 1.01 | S. cerevisiae deletion strains, locus YLR268W, strain sec22, stronger effect = lower value 0.985 | S. cerevisiae deletion strains, locus YLR320W, strain mms22, stronger effect = lower value 1.01 | S. cerevisiae deletion strains, locus YLR330W, strain CHS5, stronger effect = lower value 0.999 | S. cerevisiae deletion strains, locus YLR342W, strain FKS1 (second series), stronger effect = lower value 1.04 | S. cerevisiae deletion strains, locus YLR342W, strain FKS1, stronger effect = lower value 1.02 | S. cerevisiae deletion strains, locus YLR357W, strain rsc2, stronger effect = lower value 1.03 | S. cerevisiae deletion strains, locus YLR370C, strain arc18, stronger effect = lower value 1.03 | S. cerevisiae deletion strains, locus YLR371W, strain rom2, stronger effect = lower value 0.976 | S. cerevisiae deletion strains, locus YLR384C, strain iki3, stronger effect = lower value 1.01 | S. cerevisiae deletion strains, locus YLR418C, strain cdc73, stronger effect = lower value 1.02 | S. cerevisiae deletion strains, locus YML016C, strain PPZ1, stronger effect = lower value 1.01 | S. cerevisiae deletion strains, locus YML032C, strain rad52, stronger effect = lower value 0.978 | S. cerevisiae deletion strains, locus YML120C, strain ndi1, stronger effect = lower value 1.02 | S. cerevisiae deletion strains, locus YML124C, strain tub3, stronger effect = lower value 0.988 | S. cerevisiae deletion strains, locus YMR058W, strain fet3, stronger effect = lower value 1.02 | S. cerevisiae deletion strains, locus YMR078C, strain ctf18, stronger effect = lower value 0.988 | S. cerevisiae deletion strains, locus YMR125W, strain sto1, stronger effect = lower value 1.02 | S. cerevisiae deletion strains, locus YMR129W, stronger effect = lower value 1 | S. cerevisiae deletion strains, locus YMR205C, strain PFK2, stronger effect = lower value 1.04 | S. cerevisiae deletion strains, locus YMR223W, strain ubp8, stronger effect = lower value 1.02 | S. cerevisiae deletion strains, locus YMR231W, strain pep5, stronger effect = lower value 1 | S. cerevisiae deletion strains, locus YMR263W, strain SAP30, stronger effect = lower value 0.976 | S. cerevisiae deletion strains, locus YMR307W, strain GAS1, stronger effect = lower value 1.06 | S. cerevisiae deletion strains, locus YNL067W, strain RPL9B, stronger effect = lower value 0.985 | S. cerevisiae deletion strains, locus YNL071W, strain lat1, stronger effect = lower value 1.01 | S. cerevisiae deletion strains, locus YNL128W, strain TEP1, stronger effect = lower value 0.987 | S. cerevisiae deletion strains, locus YNL153C, strain GIM3, stronger effect = lower value 0.995 | S. cerevisiae deletion strains, locus YNL183C, strain NPR1, stronger effect = lower value 0.942 | S. cerevisiae deletion strains, locus YNL209W, strain ssb2, stronger effect = lower value 1 | S. cerevisiae deletion strains, locus YNL233W, strain BNI4, stronger effect = lower value 1.01 | S. cerevisiae deletion strains, locus YNL248C, strain rpa49, stronger effect = lower value 1 | S. cerevisiae deletion strains, locus YNL250W, strain rad50, stronger effect = lower value 0.96 | S. cerevisiae deletion strains, locus YNL271C, strain bni1, stronger effect = lower value 0.953 | S. cerevisiae deletion strains, locus YNL298W, strain CLA4, stronger effect = lower value 0.994 | S. cerevisiae deletion strains, locus YNL307C, strain MCK1, stronger effect = lower value 0.989 | S. cerevisiae deletion strains, locus YNL322C, strain KRE1 (second series), stronger effect = lower value 1.02 | S. cerevisiae deletion strains, locus YNL322C, strain KRE1, stronger effect = lower value 0.987 | S. cerevisiae deletion strains, locus YNR049C, strain mso1, stronger effect = lower value 1.02 | S. cerevisiae deletion strains, locus YNR052C, strain pop2, stronger effect = lower value 0.986 | S. cerevisiae deletion strains, locus YOL006C, strain TOP1, stronger effect = lower value 1 | S. cerevisiae deletion strains, locus YOL012C, strain htz1 1.43 | S. cerevisiae deletion strains, locus YOL147C, strain pex11, stronger effect = lower value 0.978 | S. cerevisiae deletion strains, locus YOR001W, strain rrp6, stronger effect = lower value 1.04 | S. cerevisiae deletion strains, locus YOR061W, strain CKA2, stronger effect = lower value 0.996 | S. cerevisiae deletion strains, locus YOR069W, strain VPS5, stronger effect = lower value 1 | S. cerevisiae deletion strains, locus YOR070C, strain gyp1, stronger effect = lower value 0.999 | S. cerevisiae deletion strains, locus YOR080W, strain dia2, stronger effect = lower value 1.02 | S. cerevisiae deletion strains, locus YOR083W, strain WHI5, stronger effect = lower value 1.01 | S. cerevisiae deletion strains, locus YOR106W, strain vam3, stronger effect = lower value 1.05 | S. cerevisiae deletion strains, locus YOR136W, strain idh2, stronger effect = lower value 0.997 | S. cerevisiae deletion strains, locus YOR144C, strain elg1, stronger effect = lower value 0.98 | S. cerevisiae deletion strains, locus YOR184W, strain ser1, stronger effect = lower value 1 | S. cerevisiae deletion strains, locus YOR231W, strain MKK1, stronger effect = lower value 0.959 | S. cerevisiae deletion strains, locus YOR265W, strain rbl2, stronger effect = lower value 1 | S. cerevisiae deletion strains, locus YOR270C, strain vph1, stronger effect = lower value 1.02 | S. cerevisiae deletion strains, locus YOR290C, strain snf2, stronger effect = lower value 0.985 | S. cerevisiae deletion strains, locus YOR316C, strain cot1, stronger effect = lower value 0.991 | S. cerevisiae deletion strains, locus YPL051W, strain arl3, stronger effect = lower value 1.02 | S. cerevisiae deletion strains, locus YPL055C, strain LGE1, stronger effect = lower value 1.04 | S. cerevisiae deletion strains, locus YPL078C, strain atp4, stronger effect = lower value 1.04 | S. cerevisiae deletion strains, locus YPL106C, strain sse1, stronger effect = lower value 1.02 | S. cerevisiae deletion strains, locus YPL240C, strain hsp82, stronger effect = lower value 1.01 | S. cerevisiae deletion strains, locus YPL241C, strain CIN2, stronger effect = lower value 0.992 | S. cerevisiae deletion strains, locus YPL256C, strain CLN2, stronger effect = lower value 0.974 | S. cerevisiae deletion strains, locus YPR119W, strain clb2, stronger effect = lower value 0.988 | S. cerevisiae deletion strains, locus YPR141C, strain kar3, stronger effect = lower value 0.965 | S. cerevisiae deletion strains, locus YPR163C, strain tif3, stronger effect = lower value 0.982 | S. cerevisiae deletion strains, locus YPR167C, strain met16, stronger effect = lower value 0.973 | S. cerevisiae deletion strains, strain wtn01, stronger effect = lower value 0.989 | S. cerevisiae strains, strain wild type, stronger effect = lower value 0.999
